Hit rate of the full screen: of about 53,000 sequences, about 3,700 (7%) were called active.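 The calls were made as follows: active = gene knockdowns whose robust z-score for IL-1 alpha signal is at least 2 or at most -2, so actives lie on both sides; inactive = the rest.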 This excerpt belongs to a sample that is enriched for actives.
Test: Components of the Cytosolic LPS Sensing Pathway: Gene Identification via Genome-wide siRNA Screen;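 also: robust z of the log signal after scaling to non-targeting control siRNA wells of the plate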
Conditions: RAW264.7 macrophages, IL-1a HTRF, actives lie on both sides, screened at 100 nM (by protocol), cells primed 5 h with Pam3CSK4 first
Outline: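 Mouse macrophage line RAW264.7 is transfected with siRNA (100 nM final), grown 48h, primed with TLR ligand Pam3CSK4 5 h and given intracellular LipidA 24 h. IL-1a in supernatant is read by HTRF and viability by luminescence.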

**Q.** Which z-score does the source give for GCGGAAAGGCCAAACGAUUTT against Inhbb here?
**A.** -0.734 (inactive)

**Q.** For GGCACCGCUAUUCAGAAUUTT against Fgf23, which z-score is on record?
**A.** 0.755 (inactive)

**Q.** With CGUGGUAGACACUGUGGUATT against Plin1 as the sequence, how does the z-score read?
**A.** 1.61 (inactive)

**Q.** For GGAAUGAAACCAAGUAUAATT against Calcb, which z-score is on record?
**A.** 0.853 (inactive)

**Q.** For CCGAUAAUAUCAAUGGAAATT against Med24, which z-score is on record?
**A.** 0.744 (inactive)

**Q.** For GGGAACUCAAAGAAGAGAGTT against Lysmd2, which z-score is on record?
**A.** 0.515 (inactive)

**Q.** For GACAGUGCACGAUCUGAUUTT against Pfn3, which z-score is on record?
**A.** 0.274 (inactive)

**Q.** For GCCAACAUGUAUCAAAGCUTT against Rpgr, which z-score is on record?
**A.** -1.11 (inactive)

**Q.** For GGUCAUCCGAUGCUUUGUATT against 4930515G01Rik, which z-score is on record?
**A.** -0.513 (inactive)

**Q.** For GGCCUCACAGUGCUUUCUCTT against Olfr1232, which z-score is on record?
**A.** 0.0779 (inactive)

**Q.** Which z-score does the source give for CGUCCAAGCAUAUAUGAAATT against Slfn8 here?
**A.** 1.36 (inactive)

**Q.** Which z-score does the source give for CGAUGGAAGCACUUAUUUATT against Lep here?
**A.** 0.984 (inactive)

**Q.** Which z-score does the source give for “GCAGCUUUUUGAGGUGUUATT against Slc9a7” here?
**A.** 3.07 (active)

**Q.** For GGUAAUCAGUAGUGACUUATT against Mkln1, which z-score is on record?
**A.** 0.229 (inactive)

**Q.** Which z-score does the source give for “GGAUGAACUCAUGAGAGCCTT against Cyb5r4” here?
**A.** -0.323 (inactive)

**Q.** For GGUGAAUCUAUUUACCUGCTT against Fam71d, which z-score is on record?
**A.** 0.317 (inactive)

**Q.** Which z-score does the source give for GGCAUUAGCUACCUGGACATT against 1700013G24Rik here?
**A.** 3.44 (active)

**Q.** For GGUCUUCCAAGAAAAAGGCTT against a, which z-score is on record?
**A.** 1.07 (inactive)

**Q.** With GGAAUAAUUGGUGUUAAAGTT against Hnrnpk as the sequence, how does the z-score read?
**A.** 0.346 (inactive)

**Q.** Which z-score does the source give for GGGUGACAUGAUUUUAACUTT against Fbh1 here?
**A.** -0.727 (inactive)

**Q.** Which z-score does the source give for GGAUACAGUUUCUGAAAUCTT against Mlxipl here?
**A.** 2.6 (active)

**Q.** With CGCCAUAGUUGGUUUUGUUTT against Scamp4 as the sequence, how does the z-score read?
**A.** 1.2 (inactive)

**Q.** Which z-score does the source give for CGGUUCCACUUCAAAUGACTT against Hsd17b2 here?
**A.** 0.72 (inactive)

**Q.** With GCUAAUGACACCACUUUUGTT against Aldh9a1 as the sequence, how does the z-score read?
**A.** -0.379 (inactive)

**Q.** Which z-score does the source give for GGAACAAUUUGAUCCAGCATT against Mbnl2 here?
**A.** -1.67 (inactive)

**Q.** With GGUGAUCACAAAUAUGAUGTT against Ubxn2b as the sequence, how does the z-score read?
**A.** -0.173 (inactive)

**Q.** Which z-score does the source give for GGAUUUUUACAGAGACAUGTT against Actr6 here?
**A.** -0.821 (inactive)

**Q.** For CCUUGAACGAGAGUGCAUUTT against Pros1, which z-score is on record?
**A.** -0.798 (inactive)

**Q.** With GGAGUUAAACAAACAGAGUTT against Psma6 as the sequence, how does the z-score read?
**A.** -0.855 (inactive)

**Q.** Which z-score does the source give for GGUUUGGUGUCAGAUGUCATT against Olfr1182 here?
**A.** -2.32 (active)

**Q.** For CCAAACAACCAGCUAAUAUTT against Mia3, which z-score is on record?
**A.** -0.375 (inactive)

**Q.** For CGCGCUUCUACUUUUUUUATT against Nkx2-1, which z-score is on record?
**A.** 0.406 (inactive)

**Q.** With GCCCAUUAUGGUUAAAGAATT against Ccnb3 as the sequence, how does the z-score read?
**A.** -0.311 (inactive)

**Q.** Which z-score does the source give for GGAACUGGGUUCAUCCACATT against Snrpb2 here?
**A.** -2.02 (active)

**Q.** For “CGAAGAGAUCUCACUAUAATT against Trnt1”, which z-score is on record?
**A.** 1.21 (inactive)

**Q.** With GGUGCUCUCAGGAAAGUUGTT against Olfr1157 as the sequence, how does the z-score read?
**A.** 0.82 (inactive)

**Q.** For “CGAACAUUCCUUCCAUAACTT against Kcnd3”, which z-score is on record?
**A.** 0.609 (inactive)

**Q.** With CCCAUGGGCAGAUGAAAGCTT against Olfr1441 as the sequence, how does the z-score read?
**A.** -0.482 (inactive)

**Q.** For GGCUACCUACAGCACCAACTT against Esyt1, which z-score is on record?
**A.** -1.58 (inactive)

**Q.** For GCCAACGCACAUAAUAAAGTT against Ndufa13, which z-score is on record?
**A.** 0.245 (inactive)

**Q.** With GGGACUGUAAUACCAUGAUTT against Rnase10 as the sequence, how does the z-score read?
**A.** 0.0343 (inactive)

**Q.** With GCCAGAAAAGUACCACCAGTT against Slc35f4 as the sequence, how does the z-score read?
**A.** -1.15 (inactive)

**Q.** With GGUAGUGGAGCUGAAUGUUTT against Kctd8 as the sequence, how does the z-score read?
**A.** 0.113 (inactive)

**Q.** For GGCUGUGAGAUAGAUCUAATT against Arhgef40, which z-score is on record?
**A.** 2.07 (active)

**Q.** Which z-score does the source give for GGGAAGCAUGCAGAACAGCTT against Parg here?
**A.** -1.42 (inactive)

**Q.** For GGCCUUAGUAUUCUGCCUCTT against Nuak1, which z-score is on record?
**A.** 0.395 (inactive)

**Q.** With CCUCUACAAUGUAACCAACTT against Kir3dl2 as the sequence, how does the z-score read?
**A.** -0.183 (inactive)

**Q.** With GGAUAGCUUGAUCAAUCUUTT against Cisd2 as the sequence, how does the z-score read?
**A.** -0.13 (inactive)

**Q.** With GCCCAGAGAAUGACCUAUATT against 9130019O22Rik as the sequence, how does the z-score read?
**A.** 0.54 (inactive)

**Q.** With GGAAAAAGAGUCCUUCAUGTT against Minar2 as the sequence, how does the z-score read?
**A.** 1.19 (inactive)

**Q.** Which z-score does the source give for CCCUGACUUGUCCUUACAATT against Trem3 here?
**A.** -0.831 (inactive)

**Q.** For CCAGUUCGAUGUGGUAAUATT against St3gal5, which z-score is on record?
**A.** 1.11 (inactive)

**Q.** For GGCAAAGACGACCUCUCACTT against Vtcn1, which z-score is on record?
**A.** -1.56 (inactive)

**Q.** For CCUACUCGUCUCUUUCACCTT against Tlcd1, which z-score is on record?
**A.** 0.158 (inactive)

**Q.** Which z-score does the source give for GGCAGAGCUUGGAGUAUCUTT against Gtpbp4 here?
**A.** 1.31 (inactive)

**Q.** Which z-score does the source give for GCUUUGAGCAGCUAGGUUATT against Tpcn2 here?
**A.** 3.78 (active)

**Q.** Which z-score does the source give for GGGCUACUCAAAGAAGAUATT against Galnt5 here?
**A.** -0.357 (inactive)

**Q.** Which z-score does the source give for GCAGAUGAUACCUGGGCAATT against Mtmr14 here?
**A.** 2.68 (active)

**Q.** Which z-score does the source give for GGAAUUACGAAGCUGUGUGTT against Cdkl3 here?
**A.** -2.36 (active)

**Q.** With CCAAAUAUCCGGCCAUGACTT against Lgals6 as the sequence, how does the z-score read?
**A.** -0.877 (inactive)

**Q.** With GGACCAUAAGCACAUGAUUTT against Prl7c1 as the sequence, how does the z-score read?
**A.** 0.668 (inactive)

**Q.** With GGAUGAAUAUGGUGUUUCUTT against Rnf138 as the sequence, how does the z-score read?
**A.** -2.23 (active)

**Q.** With GGUUUUUUGUAGCAAACAGTT against Phc2 as the sequence, how does the z-score read?
**A.** -2.7 (active)

**Q.** For GGAGAAAUUCCCUUGCCACTT against Kbtbd12, which z-score is on record?
**A.** -0.0157 (inactive)

**Q.** For GGACCAUGUGACAAAGCCUTT against Fam131b, which z-score is on record?
**A.** 2.16 (active)

**Q.** For GCACCUGAUUAAGUUGCAUTT against Med15, which z-score is on record?
**A.** -2.11 (active)

**Q.** Which z-score does the source give for GCUCGUACAUCUAUGGCUATT against Psmb6 here?
**A.** -0.633 (inactive)

**Q.** With GGUUCUUUCGAGAAUGGACTT against Nod1 as the sequence, how does the z-score read?
**A.** -0.145 (inactive)
